BoNT A protease – BoNT A light chain protease inhibition; AID 588499; inhibition, % at 10 µM; multiplex microsphere protease substrate cleavage, flow cytometry; hit rate 0.17% among 360,000; further: plate controls were buffer without enzyme for full effect and enzyme alone for no effect
CCHFV vOTU inh – blocks the CCHF virus ovarian tumor domain protease; CCHFV vOTU protease, Pep-AMC fluorescence; inhibition, % at 11.5 µM; hit rate 0.55% among 370,000; AID 651958; in the data active means inhibition above about 30%; further: 0% = vehicle wells with enzyme and 100% = no enzyme wells
Bead autofluor – flagged as autofluorescent in microsphere protease counterscreen. fluorescence intensity (concentration not given with the values). hit rate 3.1% among 360,000. compound autofluorescence counterscreen, microsphere flow cytometry; active compounds read high; in the data active means fluorescence intensity above about 16000; inconclusive means no clear call, values can overlap the other calls
SARS 3CLpro inh-1 – SARS-CoV 3CLpro protease inhibition; inhibition, % at 6 µM; P0C6X7; recombinant SARS-CoV 3CLpro, quenched FRET peptide cleavage; hit rate 0.14% among 290,000; in the data active means inhibition above about 12%
BoNT F protease – blocks Botulinum neurotoxin F light chain protease; Multiplex microsphere protease cleavage assay, flow cytometry; inhibition, % at 10 µM; hit rate 0.22% among 360,000; AID 588497; in the data active means inhibition above about 35%, passing the limit was not always enough; inconclusive means no clear call, values can overlap the other calls; further: plate controls were buffer without enzyme for full effect and enzyme alone for no effect
Anthrax LF prot – anthrax lethal factor protease inhibition; inhibition, % at 10 µM; hit rate 0.12% among 360,000; multiplex microsphere protease cleavage assay, LF; P15917; AID 588501; further: plate controls were buffer without enzyme for full effect and enzyme alone for no effect
Target sequence (P15917 whole entry, looked up): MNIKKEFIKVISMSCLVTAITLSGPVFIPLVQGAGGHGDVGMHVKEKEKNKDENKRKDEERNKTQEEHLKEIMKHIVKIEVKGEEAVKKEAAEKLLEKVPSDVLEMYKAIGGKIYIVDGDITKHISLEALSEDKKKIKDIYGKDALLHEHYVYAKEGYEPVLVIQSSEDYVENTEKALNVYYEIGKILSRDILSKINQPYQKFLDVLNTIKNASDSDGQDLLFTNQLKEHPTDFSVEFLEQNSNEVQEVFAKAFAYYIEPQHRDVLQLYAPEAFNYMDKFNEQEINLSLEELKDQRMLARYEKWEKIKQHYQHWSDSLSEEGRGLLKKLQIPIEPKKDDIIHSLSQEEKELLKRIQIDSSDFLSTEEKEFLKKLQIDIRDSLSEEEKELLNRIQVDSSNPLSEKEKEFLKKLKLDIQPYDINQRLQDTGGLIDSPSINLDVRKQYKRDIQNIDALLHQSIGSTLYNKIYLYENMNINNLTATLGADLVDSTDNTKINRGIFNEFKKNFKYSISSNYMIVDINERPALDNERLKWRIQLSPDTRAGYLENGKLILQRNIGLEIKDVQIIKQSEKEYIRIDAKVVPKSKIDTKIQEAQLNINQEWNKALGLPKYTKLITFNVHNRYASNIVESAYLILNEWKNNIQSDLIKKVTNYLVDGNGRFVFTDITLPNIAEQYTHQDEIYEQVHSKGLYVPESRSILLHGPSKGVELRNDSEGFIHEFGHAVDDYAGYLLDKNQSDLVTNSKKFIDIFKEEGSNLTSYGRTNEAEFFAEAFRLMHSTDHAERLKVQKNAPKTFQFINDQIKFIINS
SARS 3CLpro inh-2 – SARS 3CLpro inhibition, confirmation assay; shares compounds with SARS 3CLpro inh-1; QFRET protease activity assay; inhibition, % at 6 µM; hit rate 36% among 380; AID 1879; in the data active means inhibition above about 13%
Numbers without * were called inactive. A selection: hits, their analogues and other compounds. The true share with any hit is near 3.9%. Unless noted, no stated cut-off is given here; in the data, active means inhibition above about 30%; inconclusive means no clear call, values can overlap the other calls; inactive means below that.

`O=C(Nc1ccccc1)NN(C(=O)CCl)c1ccccc1` gave BoNT A protease -1, CCHFV vOTU inh 14, Bead autofluor 6168, SARS 3CLpro inh-1 32*, BoNT F protease 4, Anthrax LF prot 1 and SARS 3CLpro inh-2 36*.
`COCc1cc(N2CCNC[C@H]2C)ccc1N1CCN(Cc2ccccc2)[C@@H](C)C1` gave CCHFV vOTU inh 1.
For NNC(=O)CN1C(c2ccccc2)=Nc2ccc(Br)cc2C1c1ccccc1 (centres undefined) the results were BoNT A protease 0, CCHFV vOTU inh 3, Bead autofluor 4170, SARS 3CLpro inh-1 13*, BoNT F protease -9, Anthrax LF prot 1 and SARS 3CLpro inh-2 -3.
`Cc1ccc(CN2CCCCC(NC(=O)Nc3cccc([N+](=O)[O-])c3)C2=O)cc1` (centres undefined) gave CCHFV vOTU inh 2.
`O=S(=O)(c1cccc(NC(=S)N2CCN(c3ccccc3)CC2)c1)C(F)F` gave BoNT A protease -1, CCHFV vOTU inh -2, Bead autofluor 2748, SARS 3CLpro inh-1 13*, BoNT F protease -8, Anthrax LF prot 2 and SARS 3CLpro inh-2 3.
CCOC(=O)c1ccc(NC(=O)CN2C(=O)C(CC)SC(CC)C2=O)cc1 (centres undefined) was read as BoNT A protease 0, CCHFV vOTU inh 3, Bead autofluor 2467, SARS 3CLpro inh-1 13*, BoNT F protease -7, Anthrax LF prot -2 and SARS 3CLpro inh-2 -2.
Screening Cc1ccc(NC(=O)CCC(=O)NNC(=O)C(c2ccccc2)c2ccccc2)c(C)c1 returned BoNT A protease 1, CCHFV vOTU inh -8, Bead autofluor 16054, SARS 3CLpro inh-1 14*, BoNT F protease -1, Anthrax LF prot -6 and SARS 3CLpro inh-2 0.
For C[C@@H]1CCN(C2CC2)S(=O)(=O)c2c(cccc2N2CCC[C@@H]2CO)O1 the results were CCHFV vOTU inh -4.
Cc1ccccc1-n1c(=O)c(C#N)cc2c(=O)n3ccccc3nc21 was read as BoNT A protease inconclusive, CCHFV vOTU inh -247, Bead autofluor 21339*, SARS 3CLpro inh-1 0, BoNT F protease -7 and Anthrax LF prot 0.
Screening CC(=O)c1ccc(S(=O)(=O)NCC2CCN(C(=O)C(=O)c3cc4ccccc4o3)CC2)cc1 returned CCHFV vOTU inh 11.
`CC[C@H](NC(=O)[C@H]1O[C@@H](n2cnc3c(=O)[nH]c(N)nc32)[C@H](O)[C@@H]1O)c1ccccc1` gave CCHFV vOTU inh -7.
For O=C1C(=O)N(C/C=C/c2ccccc2)c2ccccc21 the results were BoNT A protease 1, CCHFV vOTU inh -2, Bead autofluor 3126, SARS 3CLpro inh-1 34*, BoNT F protease 23, Anthrax LF prot 0 and SARS 3CLpro inh-2 36*.
`Cc1ccc2[nH]c(=O)c(CN(CCc3ccccc3)Cc3nnnn3CC3CCCO3)cc2c1` (centres undefined) gave BoNT A protease 3, CCHFV vOTU inh 15, Bead autofluor 6013, SARS 3CLpro inh-1 57*, BoNT F protease -16, Anthrax LF prot -5 and SARS 3CLpro inh-2 4.
CCOc1ccc(-c2n[nH]c(=S)o2)cc1 was read as BoNT A protease 0, CCHFV vOTU inh -11, Bead autofluor 3472, SARS 3CLpro inh-1 1, BoNT F protease -7 and Anthrax LF prot 5.
Clc1ccc(-c2nnc(-c3ccccc3)o2)c(Cl)c1 was read as BoNT A protease 1, CCHFV vOTU inh 22, Bead autofluor 9453, SARS 3CLpro inh-1 -1, BoNT F protease -2 and Anthrax LF prot -1.
Screening N/C(=N\S(=O)(=O)c1cc(C(F)(F)F)cc(C(F)(F)F)c1)c1ccc(Cl)cc1 returned BoNT A protease -1, CCHFV vOTU inh 23, Bead autofluor inconclusive, SARS 3CLpro inh-1 14*, BoNT F protease inconclusive, Anthrax LF prot -5 and SARS 3CLpro inh-2 6.
Screening Cc1cc(N2CCN(C(=O)OC(C)(C)C)C[C@@H]2C)ccc1N1CCN(Cc2ccccc2)[C@@H](C)C1 returned CCHFV vOTU inh 8.
For COC(=O)[C@]12C[C@H](CC(=O)NCc3cccc4ccccc34)C(=O)N(Cc3ccccc3)C1=C[C@H](C1CCCC1)O[C@@H]2C the results were CCHFV vOTU inh 9.
For CN(C)[C@H]1CCN(c2ccc3c(c2)O[C@H]2CCN(C2)S3(=O)=O)C1 the results were CCHFV vOTU inh 0.
Screening COC(=O)c1ccccc1S(=O)(=O)N(Cc1ccco1)Cc1cc2cc(OC)ccc2[nH]c1=O returned BoNT A protease 1, CCHFV vOTU inh -9, Bead autofluor 22912*, SARS 3CLpro inh-1 1, BoNT F protease 2 and Anthrax LF prot 2.
Screening O=C1C(=O)N(CCCc2ccccc2)c2ccccc21 returned BoNT A protease -2, Bead autofluor 3109, SARS 3CLpro inh-1 19*, BoNT F protease inconclusive, Anthrax LF prot 6 and SARS 3CLpro inh-2 22*.
For Cc1ccc(C(=O)CSc2nnc(-c3cccnc3)n2N)cc1 the results were BoNT A protease 1, CCHFV vOTU inh 8, Bead autofluor 15409, SARS 3CLpro inh-1 3, BoNT F protease 2 and Anthrax LF prot -8.
`COc1ccc(C(C(=O)NCC2CCCO2)N(C(=O)Cn2nnc3ccccc32)c2ccc(NC(C)=O)cc2)cc1` (centres undefined) gave BoNT A protease -4, CCHFV vOTU inh 9, Bead autofluor 3479, SARS 3CLpro inh-1 35*, BoNT F protease 15, Anthrax LF prot 0 and SARS 3CLpro inh-2 30*.
`COc1ccc(N(Cc2cc(=O)[nH]c3ccccc23)C(=O)CCl)cc1` gave BoNT A protease -1, CCHFV vOTU inh -18, Bead autofluor 3658, SARS 3CLpro inh-1 16*, BoNT F protease 0, Anthrax LF prot -20 and SARS 3CLpro inh-2 25*.
COc1cc(/C=N/NC(=O)/C(=C\c2ccc3c(c2)OCO3)NC(=O)c2ccccc2)ccc1O was read as BoNT A protease 0, CCHFV vOTU inh 11, Bead autofluor 2462, SARS 3CLpro inh-1 13*, BoNT F protease -1, Anthrax LF prot -2 and SARS 3CLpro inh-2 2.
Screening C[C@@H]1OCN(C)[C@H]2C[C@H]3c4[nH]c5cccc(-c6cccc(F)c6)c5c4CCN3C(=O)[C@@H]12 returned CCHFV vOTU inh -20.
For COc1ccc(S(=O)(=O)N2CCN(C(=O)CSc3nc4ccccc4nc3N3CCCCC3)CC2)cc1 the results were CCHFV vOTU inh 1.
Cc1nc2sc(C(=O)NCc3ccc4c(c3)OCO4)c(N)c2c(C)c1Cl was read as CCHFV vOTU inh 4.
